Reference: PubChem BioAssay
Inconclusive results are not listed. Activity calls are given as the source filed them.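 Rule for the calls, unless noted: active = viability at or below 27.92% in each of two runs, the all-compound median minus 4 SD; inconclusive = no clear call, values can overlap the other calls; inactive = the rest.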

Columns and labels:
[1] = OD615 S. cerevisiae growth inhibition, permissive medium, pilot counter-assay, permissive growth control for S. cerevisiae lifespan shortening project (AID 705;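 active = growth inhibition above 25% in both replicates, a cutoff set 3 SD above the mean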); details: OD615, 24 h, at 10 µM, stronger effect = higher value
[2] = Restrictive medium S. cerevisiae growth inhibition, OD615, pilot screen of yeast lifespan reduction project, restrictive growth control (AID 706;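 active = growth inhibition above a set limit, 3 SD over mean compound inhibition, in both replicates, cut at about 43% in these data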;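 note: modified DeaD lifespan yeast strain shifted to restrictive glucose medium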); details: OD615, 48 h, at 10 µM, stronger effect = higher value
[3] = viability gain of MRP-1-high H69AR cells under doxorubicin, pilot screen, MRP-1 activator project, CellTiter-Glo, duplicate (AID 807;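 active = viability increase at or above a cutoff of the median across tested compounds plus 3 SD, cut at about 8.5% in these data, passing the limit was not always enough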;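 note: compound pretreatment 18-22 h then 72 h combined with doxorubicin; 0% = doxorubicin alone and 100% = vehicle without doxorubicin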); details: H69AR viability with doxorubicin, CellTiter-Glo luminescence; at 10 µM; stronger effect = higher value
[4] = growth suppression of beta-catenin knockout HCT116, pilot screen, human colon tumor cells (AID 823;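 active = cell viability at or below a set limit in both duplicate runs, the limit being the all-compound median minus 4 SD, cut at about 23% in these data, passing the limit was not always enough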;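 note: 0% = wells killed by 20 µM Hyamine and 100% = untreated DMSO cell wells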); details: CellTiter-Glo, 60 h, at 10 µM, stronger effect = lower value
[5] = growth suppression of PTEN-deleted HCT116, pilot screen, cell-based, HCT116 clonal line, CellTiter-Glo (AID 824); details: 60 h, at 10 µM, stronger effect = lower value;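 note: 0% = 20 µM Hyamine control and 100% = vehicle cell control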
[6] = inhibitors of the yeast RAM network, pilot screen, dse1pr::URA3 reporter, 5-FOA selection (AID 869;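 active = inhibition over a set limit, the all-compound mean plus 3 SD, in both replicate runs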;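 note: 0% = DMSO wells with no growth and 100% = 10 µM 1-NA-PP1 with full growth; RAM network block rescues cells from 5-FOA so hits raise OD615 growth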); details: S. cerevisiae dse1pr::URA3 5-FOA growth, OD615, 2 d; at 10 µM; stronger effect = higher value; strain carries analog-sensitive mutant Cbk1 kinase
[7] = reversal of MRP1-mediated doxorubicin resistance, pilot screen, H69AR cells, doxorubicin co-treatment (AID 601;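 active = viability loss from added drug above about 55%, and viability with drug at most 40%, in both replicates, limit read from the data, passing the limit was not always enough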); details: CellTiter-Glo, 72 h, at 10 µM; for differential viability (reversal): stronger effect = higher value
[8] = 384-well plate pilot, post-Golgi transport modulator project, inhibition of yeast transport mutant growth (AID 636; in the data active = inhibition above about 31%); details: absorbance 615 nm, about 18 h, stronger effect = higher value
[9] = growth suppression of yeast trafficking mutant, preliminary HTS, modulators of trafficking downstream of Golgi apparatus project, 1536-format plate, OD 615 nm (AID 637; in the data active = inhibition above about 30%); details: yeast transport mutant growth, absorbance 615 nm, 18 h; stronger effect = higher value
[10] = growth inhibitors of H69AR lung tumor, primary screen, human, duplicate replicates (AID 580;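 active = viability at or under a set limit in both replicates, limit being median viability minus 3 SD, cut at about 48% in these data, passing the limit was not always enough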;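 note: 100% = mean luminescence of untreated wells and 0% = no signal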); details: H69AR lung tumor cells viability, ATP luminescence, 72 h; at 10 µM; stronger effect = lower value
[11] = H69AR cells + 2 uM doxorubicin, measured here: viability with 2 uM doxorubicin, stronger effect = lower value
[12] = H69AR cells, compound alone cytotoxicity

Cc1c(S(=O)(=O)N2CCc3ccccc3C2)c(=O)n(C)c(=O)n1C
inactive: growth inhibition [1] -14.9% | growth inhibition [2] -10.4% | viability increase [3] -0.16% | viability [4] 103% | viability [5] 97.9% | inhibition [6] 2.17%

COc1cc(Cl)c(S(=O)(=O)N2CCN(Cc3ccc4c(c3)OCO4)CC2)cc1Cl
inactive: growth inhibition [1] -9.75% | growth inhibition [2] -4.02% | viability increase [3] -2.17% | viability [4] 84.2% | viability [5] 82.2% | inhibition [6] 1.04%

COC(=O)CSc1nc2ccc(NC(=O)CSc3nnnn3Cc3ccccc3)cc2s1
inactive: growth inhibition [1] -3.46% | growth inhibition [2] 13.8% | viability increase [3] 1.67% | viability [4] 87.2% | viability [5] 96.9% | inhibition [6] 4.05%

O=c1c2ccccc2nc(N2CCN(c3ccccc3)CC2)n1Cc1ccccc1
inactive: growth inhibition [1] -18.7% | growth inhibition [2] -8.96% | viability increase [3] -6.05% | viability [4] 66.3% | viability [5] 72.8% | inhibition [6] 1.27%

O=C(c1cc(C2CC2)on1)N1CCN(c2ccc(F)cc2)CC1
inactive: growth inhibition [1] -18.2% | growth inhibition [2] -26.9% | viability increase [3] -1.75% | viability [4] 96.8% | viability [5] 92.4% | inhibition [6] 1.9%

COc1cccc(CSc2nc3sc(C)c(C)c3c(=O)n2Cc2ccco2)c1
inactive: growth inhibition [1] 6.35% | growth inhibition [2] 2.66% | viability increase [3] 0.35% | viability [4] 95.7% | viability [5] 93%

CC1CCN(c2nc(-c3ccccc3)cc(C(F)(F)F)n2)CC1
inactive: growth inhibition [1] -10.7% | growth inhibition [2] -11% | viability increase [3] -1.76% | viability [4] 88.1% | viability [5] 90.6% | inhibition [6] 2.21%

COc1ccc(OC)c(NC(=O)CN(c2ccc(C(C)C)cc2)S(=O)(=O)c2c(C)noc2C)c1
inactive: growth inhibition [1] -11.5% | growth inhibition [2] -12.1% | viability increase [3] -4.81% | viability [4] 56.5% | viability [5] 48.1% | inhibition [6] 2.27%

O=C(CSc1nnnn1-c1ccccc1)Nc1nsc(-c2ccc(Cl)cc2)n1
54.8%: viability [7, 11]
inactive: differential viability (reversal) ([7]; H69AR cells + 2 uM doxorubicin) -0.79% | inhibition [8] 0.39% | inhibition [9] 3.33%
54%: viability [7, 12]

Brc1ccccc1-c1nnc(CSc2nnc3sc4ccccc4n23)o1
inactive: growth inhibition [1] 16.1% | viability increase [3] -3.18% | viability [4] 96.1% | viability [5] 91.7% | inhibition [6] 2.15%
active: growth inhibition [2] 64.8%

O=C(O)CC1C(=O)NCCN1C/C=C/c1ccccc1 (stereo not drawn)
inactive: growth inhibition [1] -17.1% | growth inhibition [2] -16.1% | viability increase [3] -2.39% | viability [4] 105% | viability [5] 93.1% | inhibition [6] 3.62%

CC(C)(C)C1CCc2onc(C(=O)Nc3cnn(Cc4ccc(F)cc4)c3)c2C1 (stereo not drawn)
inactive: differential viability (reversal) ([7]; H69AR cells + 2 uM doxorubicin) -17.6% | inhibition [8] 0% | inhibition [9] 3.02%
32.9%: viability [7, 12]
50.6%: viability [7, 11]
active: viability [10] 32.9%

C(#Cc1ccccc1)CN1CCN(c2ccccn2)CC1
inactive: growth inhibition [1] -7.33% | growth inhibition [2] -2.65% | viability increase [3] -1.2% | viability [4] 98.3% | viability [5] 91.9%

CCc1ccccc1S(=O)(=O)Cc1ccc(C(=O)N2CCN(c3ccccc3OC)CC2)o1
inactive: growth inhibition [1] -12.5% | growth inhibition [2] -21.1% | viability increase [3] -2.86% | viability [4] 37% | viability [5] 43.5% | inhibition [6] 1.31%

N#CCCN1CCN(C(=S)c2ccc(-c3cccc(Cl)c3)o2)CC1
inactive: growth inhibition [1] -12.9% | growth inhibition [2] 22.7% | viability increase [3] -0.32% | viability [4] 76.9% | viability [5] 83% | inhibition [6] 1.51%

COCCCNC(=O)c1c(N)n(-c2cccc(S(N)(=O)=O)c2)c2nc3ccccc3nc12
75.4%: viability [7, 11]
inactive: viability [10] 67.2% | differential viability (reversal) ([7]; H69AR cells + 2 uM doxorubicin) -8.22% | inhibition [8] -4.13% | inhibition [9] -0.79%
67.2%: viability [7, 12]

Nc1ccc(S(=O)(=O)N2CCCc3ccccc32)cc1
inactive: growth inhibition [1] -18.7% | growth inhibition [2] -24% | viability increase [3] -3.42% | viability [4] 83% | viability [5] 83% | inhibition [6] 1.49%

O=C(Cn1cc2c(n1)CCCC2)NCc1ccccn1
inactive: growth inhibition [1] -2.39% | growth inhibition [2] 2.25% | viability increase [3] -0.85% | viability [4] 104% | viability [5] 106% | inhibition [6] 0.72%

COc1ccccc1OCCSc1nnnn1-c1ccc(C)cc1
inactive: growth inhibition [1] -13.8% | growth inhibition [2] -6.1% | viability increase [3] 0.71% | viability [4] 79.5% | viability [5] 78.7% | inhibition [6] 2.32%

CCCCOc1ccccc1C1NC(=O)NC(C)=C1C(=O)OCCOC (stereo not drawn)
inactive: growth inhibition [1] -16% | growth inhibition [2] -16.6% | viability increase [3] -2.89% | viability [4] 92.9% | viability [5] 88.1% | inhibition [6] 2.28%

COc1ccccc1-n1c(CNC(=O)c2ccccc2)nnc1SCC(=O)Nc1nnc(C)s1
inactive: growth inhibition [1] 3.6% | growth inhibition [2] 0.83% | viability increase [3] -0.83% | viability [4] 103% | viability [5] 102% | inhibition [6] 1.05%
